# High-throughput results deposited in PubChem by National Center for Advancing Translational Sciences (NCATS).
# In the library only some 12% were active in any assay of this set; here they are far more common.
# Sfp inh = qHTS Assay for Inhibitors of Bacillus subtilis Sfp phosphopantetheinyl transferase (PPTase) | 4'-phosphopantetheinyl transferase ffp (Bacillus subtilis), Q9F4F7 | Biochemical Sfp PPTase activity, qHTS | Potency, µM, for inactives: largest response in the series, negative = inhibition, usual class: inhibitors | actives 3.5% (n = 310,000);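 further: the enzyme is Sfp with the accession as filed and its product quenches rhodamine fluorescence; 0% = enzyme reaction without inhibitor and -100% = no enzyme wells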
#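 Fluorescence-quenching assay: 15 nM Sfp-PPTase preincubated 15 min at room temperature with compound, then 5 uM rhodamine-CoA and 12.5 uM BHQ-2-labelled YbbR peptide added. Fluorescence (ex 525/em 598 nm) read at start and after 30 min; difference gives rate.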
# G9a block = qHTS Assay for Inhibitors of Histone Lysine Methyltransferase G9a; Histone-lysine N-methyltransferase EHMT2 (Homo sapiens), Q96KQ7; G9a H3K9 monomethylation, AlphaScreen, 2 h; Potency, µM (top dose mostly 102 µM), for the others: at the top dose activity, negative = inhibition, actives largely listed as inhibitors; actives 8.8% (n = 350,000); AID 504332, 2011; further: on the % scale 0 is the no-effect control and ±100 the full control effect; nearly all actives have a fitted effect of over 75% in size
# Target sequence (Q96KQ7 913-1193 limits assumed): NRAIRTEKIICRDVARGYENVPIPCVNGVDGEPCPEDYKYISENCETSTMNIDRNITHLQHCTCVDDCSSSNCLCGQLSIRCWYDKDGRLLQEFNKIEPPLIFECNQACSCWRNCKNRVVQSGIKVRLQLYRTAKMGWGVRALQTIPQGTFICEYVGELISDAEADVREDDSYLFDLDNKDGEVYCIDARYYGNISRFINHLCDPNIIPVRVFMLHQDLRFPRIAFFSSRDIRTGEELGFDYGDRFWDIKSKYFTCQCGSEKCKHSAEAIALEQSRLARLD
#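 AlphaScreen read-out: biotin-H3K9 peptide (500 nM) methylation by 20 nM enzyme with 20 uM SAM, 2 h at room temperature after 15 min compound preincubation; anti-monomethyl H3K9 antibody plus donor/acceptor beads, 10 min dark.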
# JMJD2A Tudor = qHTS Assay for Inhibitors of JMJD2A-Tudor Domain; Potency, µM (top dose mostly 114 µM), for the others: at the highest dose activity change, negative = inhibition, most hits filed as inhibitors; AlphaScreen JMJD2A-Tudor / H3K4me3 peptide binding; AID 504339, 2011; Lysine-specific demethylase 4A (Homo sapiens), O75164; actives 4.4% (n = 390,000); further: on the % scale 0 is the no-effect control and ±100 the full control effect; nearly all actives have a fitted effect of over 50% in size
# HP1b chromo inh = HTS for Inhibitors of HP1-beta Chromodomain Interactions with Methylated Histone Tails | Chromobox protein homolog 1 (Homo sapiens), P83916 | AlphaScreen HP1-beta / biotin-H3K9me3 peptide binding | Potency, µM (doses to about 114 µM), without a hit: at the top dose activity change, negative = inhibition, actives largely listed as inhibitors | actives 0.56% (n = 390,000) | AID 540317, 2011; further: nearly all actives have a fitted effect of over 70% in size
# Target sequence (P83916 whole entry, looked up): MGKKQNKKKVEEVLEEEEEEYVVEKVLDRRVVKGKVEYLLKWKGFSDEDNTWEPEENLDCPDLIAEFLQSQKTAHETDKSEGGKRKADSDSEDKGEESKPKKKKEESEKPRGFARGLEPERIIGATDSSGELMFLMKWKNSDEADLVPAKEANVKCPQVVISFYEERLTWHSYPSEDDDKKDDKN
#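 HP1-beta protein (50 nM final) preincubated 30 min at room temperature with biotinylated H3(1-18)K9me3 peptide (50 nM) in PBS pH 7.4, 0.01% Tween-20, then compound added for 30 min. AlphaScreen streptavidin donor/nickel chelate acceptor beads (10 ug/mL final), 30 min dark, luminescence read.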
# BAZ2B block = qHTS Assay for Inhibitors of BAZ2B. AlphaScreen BAZ2B-H3K14Ac peptide displacement. Potency, µM (top dose mostly 114 µM), inactives show at the top dose activity change, negative = inhibition, usual class: inhibitors. actives 4.4% (n = 360,000). AID 504333, 2011; further: on the % scale 0 is the no-effect control and ±100 the full control effect; nearly all actives have a fitted effect of over 60% in size
#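 Complex of BAZ2B and biotin-H3K14Ac (50 nM apiece) forms over 30 min at RT, then faces library compounds up to 110 uM for another 30 min; AlphaScreen beads added, 20 min dark incubation, luminescence read.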
# An asterisk follows results filed as active; ? = inconclusive; / = no result shown; ! = not active in a repeat; [ ] = remark or other dose. The call rests on the fitted dose curve; in most records, active means well fitted curve in the direction sought with a large enough effect; inconclusive means small, poorly fitted or top-dose-only effect, or another doubt; inactive means no such curve, though single readings can be large; an effect the other way counts as inactive or inconclusive. Potency means the concentration at half of the fitted maximal effect.
SMILES,Sfp inh,G9a block,JMJD2A Tudor,HP1b chromo inh,BAZ2B block
CCOC(=O)Nc1sc(C)c(C)c1C(=O)OCC,-28%,42%,22%,70%,26%
Cc1ccc(S(=O)(=O)NCCNS(=O)(=O)c2ccc(C)cc2)cc1,6%,-17%,-8%,14%,-18%
COc1ccc(S(=O)(=O)NCc2ccco2)c2ccccc12,-17%,-19%[59 µM],-31%,12%,9%
O=C(CCNS(=O)(=O)c1ccc(Br)cc1)NCc1cccs1,-4%,42%,2%,42%,13%
C#CCOCCOCCOCCNc1nc(N2CCN(C(=O)Cn3cc(CCCCN)nn3)CC2)nc(N2CCN(C(=O)[C@H]([C@@H](C)CC)n3cc(CCCCN)nn3)CC2)n1,/,-15%[2.33 µM],-20%,25%,5%
O=C(Cc1nc(-c2ccc([N+](=O)[O-])cc2)cs1)Nc1ccccc1,-9%,/,-13%,7%,-34%
Cc1nn(-c2ccccc2)c2c1C(O)n1c(nc3ccccc31)S2 (stereo not drawn),-12%,-47%,-18%,17%,28%
O=C(NCc1ccccc1C(F)(F)F)C1CC(c2cccc(F)c2)=NO1 (stereo not drawn),10%,14%[12.7 µM],-17%,17%,15%
CCN(CC)CC(=O)n1c2c(c3ccccc31)CCCC2,-2%,9%[59 µM],-32%,-14%,4%
O=C(C1=C(O)C(=O)N(c2ncccn2)C1c1ccc(Cl)c(Cl)c1)c1ccco1 (stereo not drawn),56µM*,40µM*,7.1µM*,?,79µM*
CCCCCC(=O)Nc1cc(S(=O)(=O)O)cc2cc(S(=O)(=O)O)cc(O)c12,/,/,1.1µM*,1.4µM*,/
CN=C1NN=C(c2cc(C)n(-c3ccc(Cl)cc3)c2C)CS1,35µM*,32µM*,?,-15%,/
Cc1ccc(S(=O)(=O)Cn2nnnc2C(c2ccccn2)N2CCN(c3ccccc3)CC2)cc1 (stereo not drawn),-8%,35µM*,-28%,-7%,?
O=C(Nc1nc(-c2ccco2)c(-c2ccco2)s1)c1ccc(F)cc1F,/,10µM*,?,?,40µM*
CC(Oc1ccc(F)cc1)C(=O)Nc1cc(S(=O)(=O)N2CCCCC2)ccc1N1CCOCC1 (stereo not drawn),/,13µM*,-18%,4%,0%
CCCCNC(=S)NCCCc1cnc[nH]1,/,/,-18%,/,/
CN(C)c1ccc(C(=O)c2ccc(N(C)C)c(N)c2)cc1N,2%,79µM*,56µM*,?,50µM*
CCOc1ccc(CCNC(=O)c2ccc(CS(=O)(=O)c3ccccc3C)o2)cc1OCC,/,-33%[59 µM],-34%,22%,-9%
CCOC(=O)c1c(NC(=S)N2CCN(C)CC2)sc2c1CCN(C(=O)OCC)C2,?,?,?,-12%,?
C(=Nc1ccc(N2CCOCC2)cc1)c1c[nH]c2ccccc12,-1%,?,-16%,7%,?
CCN(Cc1ccncc1)C(=O)c1cc(COc2ccc(F)cc2F)on1,-4%,40µM*,-15%,56%,-19%
C#CCOCCOCCOCCNc1nc(N2CCN(C(=O)[C@H]([C@@H](C)CC)n3cc([C@@H](N)Cc4ccc(O)cc4)nn3)CC2)nc(N2CCN(C(=O)[C@H]([C@@H](C)CC)n3cc([C@@H](N)CC(C)C)nn3)CC2)n1,-29%,-19%[59 µM],45µM*,22%,?
CCCCN1C=CC(=C2C(=O)c3ccccc3C2=O)C=C1,20%,50µM*,-4%,41%,22%
Cc1ccc(NC(=O)c2oc3ccccc3c2NC(=O)C2CCCCC2)cc1,/,32%[59 µM],79µM*,84%,21%
CCOC(=O)CSc1nc2sc(C)c(C)c2c(=O)[nH]1,-6%,-6%[12.7 µM],16%,62%,2%
SMILES,Sfp inh,G9a block,JMJD2A Tudor,HP1b chromo inh,BAZ2B block
Cn1nnnc1SCC(=O)c1c(N)n(C2CC2)c(=O)[nH]c1=O,/,-7%[12.7 µM],-6%,51%,-6%
C/C(=N\NC(=O)c1cccs1)c1ccncc1,7%,24%,-2%,26%,-20%
COc1ccc(NC(=O)CC2Nc3cccc4cccc(c34)NC2=O)cc1 (stereo not drawn),-4%,25µM*!,?,14%,?
Cc1cccc(C)c1NS(=O)(=O)c1ccc2c(c1)[C@H]1C=CC[C@H]1[C@@H](c1ccc(Cl)cc1)N2,/,3.5µM*,-32%,6%,-37%
Cc1cc(NC(=O)Cn2nnc(-c3ccccc3NC(=O)c3ccccc3F)n2)no1,-4%,-24%,6%,32%,-2%
O=C(O)C1OC(Oc2cc3oc(-c4ccccc4)cc(=O)c3c(O)c2O)C(O)C(O)C1O (stereo not drawn),8.9µM*,40µM*,20µM*,-1%,-5%
Cc1ccc(CCNC(=O)c2ccc(NC(=O)N3CC(C)Sc4ccccc43)cc2)cc1 (stereo not drawn),/,11%[59 µM],-15%,16%,0%
Cc1ccc(NC(=O)CSCC(=O)N(CCC(C)C)c2c(N)n(Cc3ccccc3)c(=O)[nH]c2=O)cc1,/,56µM*,-22%,16%,-9%
O=C(O)CC1CCC(=C(Cl)Cl)C1 (stereo not drawn),1%,45µM*,-21%,12%,?
O=C(O)c1ccccc1NC(=O)C1C2C=CC(C2)C1C(=O)O (stereo not drawn),20µM*,?,-10%,12%,-7%
NC(=O)CC(NC(=O)c1ccccc1)c1ccc(NC2CCC2)c([N+](=O)[O-])c1 (stereo not drawn),-3%,?,-25%,2%,-15%
CC(=O)c1c(O)c(C)c(O)c2c1OC1=CC(=O)C(C(C)=O)C(=O)[C@@]12C (stereo partly drawn),22%,50µM*,-32%,15%,-27%
O=C(CSc1nc2ccccc2n1S(=O)(=O)c1ccccc1)N1CCCCC1,7%,71µM*,0%,42%,-6%[57.1 µM]
O=C1/C(=C/c2cccs2)NC(=S)N1C1CC1,-3%,40µM*,40µM*,14%,-33%
COc1cc(/C=C2\SC(=S)N(CCC(=O)Nc3ccc(O)cc3)C2=O)cc(OC)c1OC,-13%,1%,22µM*,-4%,0%
Cc1cc(S(=O)(=O)N(Cc2ccccc2F)C2CC2)ccc1-n1cnnn1,-1%,?,0%,34%,-17%
CC1(C)CCN2CCC(C)(C)c3c(O)ccc1c32,20µM*,10µM*,56µM*,?,45µM*
C[C@@]12C(=O)N(CC3CC3)CC(=O)N1[C@H](C1CC1)[C@@H]1C(=O)N(c3ccccc3)C(=O)[C@@H]12,15%,-17%,-1%,45%,0%
CCOC(=O)N1CCN(Cc2cc(Cl)c3cccnc3c2O)CC1,?,/,22µM*,6%,10µM*
O=C(O/N=C1\CCS(=O)(=O)c2sccc21)c1ccccc1,8%,-15%[59 µM],-8%,11%,-29%[57.1 µM]
COC(=O)c1c(NS(=O)(=O)c2ccc(C)cc2)sc2c1CCC(C)C2 (stereo not drawn),16%,7%[59 µM],-15%,12%,-2%
Nc1ccc2nc(CCCCc3nc4ccccc4[nH]3)[nH]c2c1,-6%,35µM*,?,2%,?
O=C(CN1CCSc2ccccc21)NCCCc1ccccc1,11%,-20%[59 µM],?,-3%,?
O=C1CSCc2nc3ccccc3n21,/,/,20µM*,15%,/
